According to the supplement of paper PMC10849652:
About 7,900 targets were measured; listed, in parts, are those with a hit and a random draw of the rest. About 0.6% of all pairs of compound and target were hits. Unmarked numbers belong to inactive results.

UniProt Q96EV8, sequence (Q96EV8 whole entry, looked up): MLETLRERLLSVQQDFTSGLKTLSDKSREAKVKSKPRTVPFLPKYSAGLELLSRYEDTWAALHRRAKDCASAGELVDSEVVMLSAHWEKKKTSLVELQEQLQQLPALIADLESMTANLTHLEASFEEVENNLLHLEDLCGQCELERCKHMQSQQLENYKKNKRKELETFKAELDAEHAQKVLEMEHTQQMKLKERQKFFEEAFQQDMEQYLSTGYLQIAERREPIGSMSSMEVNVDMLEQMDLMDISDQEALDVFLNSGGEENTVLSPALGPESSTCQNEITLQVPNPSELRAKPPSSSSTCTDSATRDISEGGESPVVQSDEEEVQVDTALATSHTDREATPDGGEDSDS
UniProt Q15075, sequence (Q15075 whole entry, looked up): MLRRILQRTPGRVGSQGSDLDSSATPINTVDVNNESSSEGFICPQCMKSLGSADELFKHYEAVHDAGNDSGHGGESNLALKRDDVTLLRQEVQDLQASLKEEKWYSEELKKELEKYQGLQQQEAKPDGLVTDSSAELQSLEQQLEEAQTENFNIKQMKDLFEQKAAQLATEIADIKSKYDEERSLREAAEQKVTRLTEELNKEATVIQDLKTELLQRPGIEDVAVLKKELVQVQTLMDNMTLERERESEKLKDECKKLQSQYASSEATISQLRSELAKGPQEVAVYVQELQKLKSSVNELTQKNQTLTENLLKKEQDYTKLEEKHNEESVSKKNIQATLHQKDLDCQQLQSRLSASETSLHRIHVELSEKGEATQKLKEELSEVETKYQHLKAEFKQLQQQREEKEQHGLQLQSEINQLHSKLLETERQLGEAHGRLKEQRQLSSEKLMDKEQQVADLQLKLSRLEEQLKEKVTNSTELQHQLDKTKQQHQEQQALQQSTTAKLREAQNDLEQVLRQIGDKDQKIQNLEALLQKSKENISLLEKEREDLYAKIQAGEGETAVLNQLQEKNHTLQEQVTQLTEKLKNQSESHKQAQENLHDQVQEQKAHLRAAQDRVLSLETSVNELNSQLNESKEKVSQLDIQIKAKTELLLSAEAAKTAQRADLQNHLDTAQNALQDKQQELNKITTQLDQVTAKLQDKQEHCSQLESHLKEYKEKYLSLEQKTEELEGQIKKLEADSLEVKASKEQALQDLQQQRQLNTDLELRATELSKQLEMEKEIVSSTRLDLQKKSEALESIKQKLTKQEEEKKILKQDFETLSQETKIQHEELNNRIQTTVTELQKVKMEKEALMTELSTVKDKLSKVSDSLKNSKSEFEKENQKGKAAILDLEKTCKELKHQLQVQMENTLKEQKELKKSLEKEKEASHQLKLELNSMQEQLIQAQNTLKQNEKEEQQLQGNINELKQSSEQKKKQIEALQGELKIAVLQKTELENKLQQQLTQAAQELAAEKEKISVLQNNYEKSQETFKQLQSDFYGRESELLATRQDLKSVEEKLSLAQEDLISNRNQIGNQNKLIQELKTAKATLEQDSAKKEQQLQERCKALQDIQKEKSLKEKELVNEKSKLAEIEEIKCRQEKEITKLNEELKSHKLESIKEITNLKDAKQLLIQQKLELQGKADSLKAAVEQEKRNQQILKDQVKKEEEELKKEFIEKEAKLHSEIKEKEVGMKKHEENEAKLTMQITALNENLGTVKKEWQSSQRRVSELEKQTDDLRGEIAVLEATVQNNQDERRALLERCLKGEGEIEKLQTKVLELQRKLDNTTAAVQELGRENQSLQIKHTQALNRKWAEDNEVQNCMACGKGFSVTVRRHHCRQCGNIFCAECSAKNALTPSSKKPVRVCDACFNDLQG
UniProt O60911, sequence (O60911 whole entry, looked up): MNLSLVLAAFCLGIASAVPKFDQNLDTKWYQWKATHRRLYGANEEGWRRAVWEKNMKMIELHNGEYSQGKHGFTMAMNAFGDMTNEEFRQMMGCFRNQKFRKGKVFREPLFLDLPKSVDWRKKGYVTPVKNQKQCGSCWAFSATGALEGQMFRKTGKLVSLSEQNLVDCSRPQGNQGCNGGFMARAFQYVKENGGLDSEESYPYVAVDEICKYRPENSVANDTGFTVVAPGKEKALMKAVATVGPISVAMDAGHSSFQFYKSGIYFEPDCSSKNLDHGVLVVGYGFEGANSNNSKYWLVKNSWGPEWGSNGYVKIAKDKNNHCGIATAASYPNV
UniProt Q9UK59, sequence (Q9UK59 whole entry, looked up): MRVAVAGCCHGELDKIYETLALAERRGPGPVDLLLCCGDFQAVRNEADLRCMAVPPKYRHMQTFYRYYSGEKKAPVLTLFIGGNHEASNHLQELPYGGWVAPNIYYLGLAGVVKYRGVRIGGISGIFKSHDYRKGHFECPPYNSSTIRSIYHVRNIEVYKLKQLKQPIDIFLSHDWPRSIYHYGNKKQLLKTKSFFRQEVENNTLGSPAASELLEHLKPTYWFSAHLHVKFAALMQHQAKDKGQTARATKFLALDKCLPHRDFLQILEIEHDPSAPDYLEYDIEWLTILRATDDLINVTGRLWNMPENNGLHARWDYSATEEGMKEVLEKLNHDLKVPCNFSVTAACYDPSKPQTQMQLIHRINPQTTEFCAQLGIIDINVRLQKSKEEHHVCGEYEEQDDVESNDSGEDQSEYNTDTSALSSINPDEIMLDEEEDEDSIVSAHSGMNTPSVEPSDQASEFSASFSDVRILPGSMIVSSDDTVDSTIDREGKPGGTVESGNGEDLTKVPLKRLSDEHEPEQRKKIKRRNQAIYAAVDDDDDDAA
UniProt Q8IX18, sequence (Q8IX18 whole entry, looked up): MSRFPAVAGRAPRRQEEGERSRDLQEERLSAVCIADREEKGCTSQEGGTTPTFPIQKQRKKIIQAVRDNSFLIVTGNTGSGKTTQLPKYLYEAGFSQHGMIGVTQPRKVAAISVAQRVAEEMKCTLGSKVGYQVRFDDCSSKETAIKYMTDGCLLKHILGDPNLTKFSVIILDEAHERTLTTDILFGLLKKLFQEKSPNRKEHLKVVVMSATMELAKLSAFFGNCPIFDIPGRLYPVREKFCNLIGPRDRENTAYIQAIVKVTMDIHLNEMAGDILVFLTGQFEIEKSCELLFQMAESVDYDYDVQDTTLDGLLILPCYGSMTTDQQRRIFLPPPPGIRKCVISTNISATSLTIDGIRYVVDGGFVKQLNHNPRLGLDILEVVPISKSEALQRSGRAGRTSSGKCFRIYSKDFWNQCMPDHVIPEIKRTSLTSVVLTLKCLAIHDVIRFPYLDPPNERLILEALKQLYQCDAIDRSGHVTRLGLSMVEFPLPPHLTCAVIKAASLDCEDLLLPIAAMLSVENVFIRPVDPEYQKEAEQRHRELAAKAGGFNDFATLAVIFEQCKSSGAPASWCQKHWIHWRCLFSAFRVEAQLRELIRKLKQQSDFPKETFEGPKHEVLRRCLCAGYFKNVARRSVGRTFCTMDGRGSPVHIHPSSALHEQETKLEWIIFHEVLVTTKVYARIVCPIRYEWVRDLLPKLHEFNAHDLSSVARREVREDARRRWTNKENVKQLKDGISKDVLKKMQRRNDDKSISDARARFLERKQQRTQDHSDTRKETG
UniProt Q8N5C7, sequence (Q8N5C7 whole entry, looked up): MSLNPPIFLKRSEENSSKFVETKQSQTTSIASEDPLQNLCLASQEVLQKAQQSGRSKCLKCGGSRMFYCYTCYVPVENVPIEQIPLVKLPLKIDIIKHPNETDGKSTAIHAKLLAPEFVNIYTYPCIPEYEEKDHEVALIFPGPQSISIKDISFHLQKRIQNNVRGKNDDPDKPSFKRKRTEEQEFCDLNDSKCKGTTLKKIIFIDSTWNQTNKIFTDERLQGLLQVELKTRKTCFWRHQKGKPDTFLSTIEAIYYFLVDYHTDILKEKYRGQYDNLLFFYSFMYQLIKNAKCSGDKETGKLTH
UniProt Q14118, sequence (Q14118 whole entry, looked up): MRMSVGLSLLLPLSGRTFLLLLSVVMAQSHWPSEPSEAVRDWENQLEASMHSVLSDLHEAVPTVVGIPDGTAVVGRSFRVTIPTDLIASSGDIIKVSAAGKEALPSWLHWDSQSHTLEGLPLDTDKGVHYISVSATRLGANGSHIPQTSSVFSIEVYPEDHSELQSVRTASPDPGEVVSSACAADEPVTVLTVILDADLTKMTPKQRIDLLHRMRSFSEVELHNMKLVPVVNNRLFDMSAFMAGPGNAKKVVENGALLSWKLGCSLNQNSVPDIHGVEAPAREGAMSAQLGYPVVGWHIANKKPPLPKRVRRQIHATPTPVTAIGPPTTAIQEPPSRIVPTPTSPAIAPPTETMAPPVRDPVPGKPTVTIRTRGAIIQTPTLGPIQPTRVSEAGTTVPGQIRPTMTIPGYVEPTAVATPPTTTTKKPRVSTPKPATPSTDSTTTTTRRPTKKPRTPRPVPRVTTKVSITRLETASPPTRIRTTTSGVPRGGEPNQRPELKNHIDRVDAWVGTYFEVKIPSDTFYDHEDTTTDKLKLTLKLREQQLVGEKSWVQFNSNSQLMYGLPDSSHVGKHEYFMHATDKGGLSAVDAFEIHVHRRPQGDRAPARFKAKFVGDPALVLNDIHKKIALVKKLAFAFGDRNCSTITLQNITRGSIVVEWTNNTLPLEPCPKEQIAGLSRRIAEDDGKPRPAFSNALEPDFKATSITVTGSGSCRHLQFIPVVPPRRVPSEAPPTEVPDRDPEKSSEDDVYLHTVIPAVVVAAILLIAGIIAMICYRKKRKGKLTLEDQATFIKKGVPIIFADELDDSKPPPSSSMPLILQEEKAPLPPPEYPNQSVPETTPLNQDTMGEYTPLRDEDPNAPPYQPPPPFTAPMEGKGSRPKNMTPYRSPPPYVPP
UniProt Q9H467, sequence (Q9H467 whole entry, looked up): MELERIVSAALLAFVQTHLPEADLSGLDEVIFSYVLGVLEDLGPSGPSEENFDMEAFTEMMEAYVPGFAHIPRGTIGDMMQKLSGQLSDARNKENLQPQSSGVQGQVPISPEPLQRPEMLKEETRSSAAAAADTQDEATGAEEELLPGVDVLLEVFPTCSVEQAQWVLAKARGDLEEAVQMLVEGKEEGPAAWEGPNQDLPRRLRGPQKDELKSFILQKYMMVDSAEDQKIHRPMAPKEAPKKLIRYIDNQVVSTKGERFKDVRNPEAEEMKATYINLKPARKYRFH
UniProt Q15369, sequence (Q15369 whole entry, looked up): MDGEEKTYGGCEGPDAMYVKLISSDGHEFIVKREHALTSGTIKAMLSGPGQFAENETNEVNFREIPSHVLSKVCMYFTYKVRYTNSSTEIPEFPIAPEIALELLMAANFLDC

These targets were tested with CS(=O)(=O)c1ccc(-c2cnc(N)c(C(=O)Nc3ccccc3)n2)cc1 (assay: log2 fold change, soluble protein after heating vs DMSO (PISA); higher = thermal stabilisation; K562 cells, 10 uM, 30 min; active = over 0.2 and 3.5 SD of the protein, either way, in both replicates (recomputed)).
Outline: (§1)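 Soluble protein was quantified by TMTpro 16plex LC-MS/MS after channel sums were equalised. It was obtained as the supernatant after 21,000xg for 90 min from pooled aliquots of K562 cells (2×10^6 cells/mL, 10 μM compound, 30 min) heated for 3 min across 48°C-58°C and extracted in PBS with 0.5% NP-40 at 4°C. Thermal stability values are relative to control samples and come from duplicates. They are given as log2 fold changes.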
For DAG1 (UniProt Q14118), the log2 fold change was 0.037.
DHX40 (UniProt Q8IX18) showed a log2 fold change of 0.018.
In the case of EDC4 (UniProt Q6P2E9), the log2 fold change is reported as -0.064.
FAM118A (UniProt Q9NWS6) showed a log2 fold change of -0.028.
DTNBP1 (UniProt Q96EV8) gave a log2 fold change of 0.093.
Work on DDX46 (UniProt Q7L014) yielded a log2 fold change of 0.12.
Work on EED, A0A5F9ZI63 yielded a log2 fold change of -0.074.
In the case of FAM117A (UniProt Q9C073), the log2 fold change is reported as -0.039.
With DNTTIP2 (UniProt Q5QJE6) the log2 fold change was 0.012.
With EEA1 (UniProt Q15075) the log2 fold change was -0.007.
DBR1 (UniProt Q9UK59) gave a log2 fold change of -0.034.
DOHH (UniProt Q9BU89) showed a log2 fold change of 0.049.
With CTSA (UniProt P10619) the log2 fold change was 0.032.
In the case of DTYMK (UniProt P23919), the log2 fold change is reported as 0.046.
Work on DAB2 (UniProt P98082) yielded a log2 fold change of -0.04.
Work on EXTL2 (UniProt Q9UBQ6) yielded a log2 fold change of 0.132.
DHPS (UniProt M0R1T2) was tested, and the log2 fold change was -0.152.
With DDOST (UniProt P39656) the log2 fold change was 0.014.
DDX39A (UniProt O00148) showed a log2 fold change of 0.062.
Target DTWD1 (UniProt Q8N5C7) has a log2 fold change of 0.053.
DHFR (UniProt P00374) was tested, and the log2 fold change was -0.009.
DPYSL2 (UniProt Q16555) showed a log2 fold change of 0.034.
Work on CTSV (UniProt O60911) yielded a log2 fold change of 0.073.
With EFCAB14 (UniProt O75071) the log2 fold change was 0.045.
For CTNNB1 (UniProt P35222), the log2 fold change was 0.666 (active).
Target EIF4G1 isoform 8 (UniProt Q04637) has a log2 fold change of -0.21.
Work on ERCC2 (UniProt P18074) yielded a log2 fold change of 0.011.
Work on DPH5 isoform 5 (UniProt Q9H2P9) yielded a log2 fold change of 0.017.
Work on ELOC (UniProt Q15369) yielded a log2 fold change of 0.038.
DNAH10 (UniProt Q8IVF4) gave a log2 fold change of 0.124.
CUEDC2 (UniProt Q9H467) showed a log2 fold change of 0.028.
FAM50A (UniProt Q14320) gave a log2 fold change of 0.009.
Work on DHCR7 (UniProt Q9UBM7) yielded a log2 fold change of -0.003.
In the case of DDB1 (UniProt Q16531), the log2 fold change is reported as 0.005.
Target EMD (UniProt P50402) has a log2 fold change of 0.042.
With EHBP1L1 (UniProt Q8N3D4) the log2 fold change was 0.034.
EHD2 (UniProt Q9NZN4) gave a log2 fold change of 0.
Target DHCR24 (UniProt Q15392) has a log2 fold change of 0.229.
With DCTN1 isoform 4 (UniProt Q14203) the log2 fold change was -0.013.

The targets below were run with C[C@@H](Oc1cc(-c2cnn(C3CCNCC3)c2)cnc1N)c1c(Cl)ccc(F)c1Cl [crizotinib] in the same assay as above.
Outline: as §1
In the case of DAG1 (UniProt Q14118), the log2 fold change is reported as 0.119.
With DHX40 (UniProt Q8IX18) the log2 fold change was -0.109.
EDC4 (UniProt Q6P2E9) was tested, and the log2 fold change was 0.179.
With FAM118A (UniProt Q9NWS6) the log2 fold change was -0.112.
In the case of DTNBP1 (UniProt Q96EV8), the log2 fold change is reported as 0.
In the case of DDX46 (UniProt Q7L014), the log2 fold change is reported as 0.1.
Work on EED, A0A5F9ZI63 yielded a log2 fold change of 0.045.
For FAM117A (UniProt Q9C073), the log2 fold change was -0.166.
DNTTIP2 (UniProt Q5QJE6) was tested, and the log2 fold change was -0.028.
With EEA1 (UniProt Q15075) the log2 fold change was -0.007.
DBR1 (UniProt Q9UK59) was tested, and the log2 fold change was -0.022.
DOHH (UniProt Q9BU89) gave a log2 fold change of 0.06.
With CTSA (UniProt P10619) the log2 fold change was -0.563 (active).
For DTYMK (UniProt P23919), the log2 fold change was -0.146.
In the case of DAB2 (UniProt P98082), the log2 fold change is reported as -0.099.
For EXTL2 (UniProt Q9UBQ6), the log2 fold change was 0.111.
For DDOST (UniProt P39656), the log2 fold change was -0.051.
For DDX39A (UniProt O00148), the log2 fold change was -0.082.
In the case of DTWD1 (UniProt Q8N5C7), the log2 fold change is reported as 0.067.
DHFR (UniProt P00374) was tested, and the log2 fold change was 0.956 (active).
DPYSL2 (UniProt Q16555) gave a log2 fold change of 0.025.
With CTSV (UniProt O60911) the log2 fold change was -1.59 (active).
For EFCAB14 (UniProt O75071), the log2 fold change was -0.301 (active).
CTNNB1 (UniProt P35222) gave a log2 fold change of 0.024.
EIF4G1 isoform 8 (UniProt Q04637) showed a log2 fold change of -0.314.
Work on ERCC2 (UniProt P18074) yielded a log2 fold change of 0.059.
With DPH5 isoform 5 (UniProt Q9H2P9) the log2 fold change was 0.092.
Target ELOC (UniProt Q15369) has a log2 fold change of 0.074.
For DNAH10 (UniProt Q8IVF4), the log2 fold change was 0.135.
For CUEDC2 (UniProt Q9H467), the log2 fold change was -0.029.
For FAM50A (UniProt Q14320), the log2 fold change was 0.129.
DHCR7 (UniProt Q9UBM7) was tested, and the log2 fold change was 0.192.
DDB1 (UniProt Q16531) gave a log2 fold change of 0.033.
With EMD (UniProt P50402) the log2 fold change was -0.215 (active).
In the case of EHBP1L1 (UniProt Q8N3D4), the log2 fold change is reported as -0.01.
For EHD2 (UniProt Q9NZN4), the log2 fold change was -0.068.
In the case of DHCR24 (UniProt Q15392), the log2 fold change is reported as 0.428.
DCTN1 isoform 4 (UniProt Q14203) was tested, and the log2 fold change was -0.112.
